In PubChem BioAssay (NCI):
This is part of a sample that, as a whole, favours compounds with a hit. Of some 83,000 tested, about 20% had one in any assay.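 Cell lines were cultured in 96-well plates, exposed to a single compound concentration, and assessed for percent growth 48 hours later.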 The source made the active and inactive calls. Rule for the calls: active = growth percent below 10; inactive = the rest.

Experiments:
Test in all cases: NCI-60 one-dose screen, 48 h (100 = growth as untreated, 0 = no growth, -100 = all killed)
Settings in all cases: 10 µM unless noted
SR leukemia = tested on: SR leukemia
RPMI-8226 leukemia = tested on: RPMI-8226 leukemia
OVCAR-8 ovarian = tested on: OVCAR-8 ovarian
OVCAR-5 ovarian = tested on: OVCAR-5 ovarian
OVCAR-4 ovarian = tested on: OVCAR-4 ovarian
IGROV1 ovarian = tested on: IGROV1 ovarian
OVCAR-3 ovarian = tested on: OVCAR-3 ovarian
HS 578T breast = tested on: HS 578T breast
NCI/ADR-RES ovarian = tested on: NCI/ADR-RES ovarian
T-47D breast = tested on: T-47D breast
BT-549 breast = tested on: BT-549 breast
MDA-MB-435 melanoma = tested on: MDA-MB-435 melanoma
SW-620 colon = tested on: SW-620 colon
MCF7 breast = tested on: MCF7 breast
HCT-116 colon = tested on: HCT-116 colon
HCC-2998 colon = tested on: HCC-2998 colon
KM12 colon = tested on: KM12 colon
SK-OV-3 ovarian = tested on: SK-OV-3 ovarian

Measured: growth

CCOC(=O)c1c(NC(=S)Nc2ccc([N+](=O)[O-])cc2)sc2c1CCCCC2
inactive: SR leukemia 61.7% | RPMI-8226 leukemia 46.7% | OVCAR-8 ovarian 77.3% | OVCAR-5 ovarian 93.7% | OVCAR-4 ovarian 71.6% | IGROV1 ovarian 89.7% | OVCAR-3 ovarian 65.1% | HS 578T breast 81.8% | NCI/ADR-RES ovarian 54% | T-47D breast 58.9% | BT-549 breast 86.3% | MDA-MB-435 melanoma 88.2% | SW-620 colon 98.8% | MCF7 breast 70.1% | HCT-116 colon 70.5% | HCC-2998 colon 96.8% | KM12 colon 72.2%

COC(=O)[C@@H](Cc1c[nH]c2ccccc12)NC[C@@H](O)CN1C(=O)/C(=C\c2cc(OC)c(OC)c(OC)c2)c2ccccc21
inactive: SR leukemia 12.2% | OVCAR-8 ovarian 59.3% | OVCAR-5 ovarian 105% | OVCAR-4 ovarian 63.1% | IGROV1 ovarian 78.9% | OVCAR-3 ovarian 65.3% | HS 578T breast 76% | NCI/ADR-RES ovarian 78.6% | T-47D breast 54.5% | BT-549 breast 68.4% | MDA-MB-435 melanoma 56.1% | SW-620 colon 77.3% | MCF7 breast 34.2% | HCT-116 colon 66% | HCC-2998 colon 75.2% | KM12 colon 60.4%
active: RPMI-8226 leukemia 6.06%

Cc1cc(N2CCOCC2)nc(N(CCCNc2ccnc3cc(Cl)ccc23)Cc2ccc3c(c2)OCO3)n1
inactive: OVCAR-5 ovarian 22.7% | SK-OV-3 ovarian 18.9%
active: SR leukemia -29.2% | RPMI-8226 leukemia -2.52% | OVCAR-8 ovarian -52.4% | OVCAR-4 ovarian -37.9% | OVCAR-3 ovarian -88.6% | HS 578T breast 9.54% | NCI/ADR-RES ovarian -36.1% | T-47D breast -45.9% | BT-549 breast -38.3% | MDA-MB-435 melanoma -45.1% | SW-620 colon -3.78% | MCF7 breast 3.11% | HCT-116 colon -76.9% | HCC-2998 colon -58.2% | KM12 colon 0.0851%

Nc1ncc(-c2ccc3ncnc(N4CCc5cc(F)c(Cl)cc54)c3c2)cc1C=O
inactive: SR leukemia 18.7% | OVCAR-8 ovarian 31.4% | OVCAR-4 ovarian 34.5% | NCI/ADR-RES ovarian 28.6% | SW-620 colon 37.9% | MCF7 breast 11.8% | HCT-116 colon 36.6% | HCC-2998 colon 21.2% | KM12 colon 39.2%
active: RPMI-8226 leukemia -4.54% | OVCAR-5 ovarian 9.67% | IGROV1 ovarian -35.9% | OVCAR-3 ovarian 0.575% | HS 578T breast -18.9% | T-47D breast 7.88% | BT-549 breast 9.08% | MDA-MB-435 melanoma 0.36%

CCCN1C2CCC1/C(=C\c1ccc(OC)cc1)C(=O)/C2=C/c1ccc(OC)cc1
inactive: SR leukemia 45.4% | RPMI-8226 leukemia 40.7% | OVCAR-8 ovarian 72.6% | OVCAR-5 ovarian 93.5% | OVCAR-4 ovarian 73.5% | IGROV1 ovarian 82.2% | OVCAR-3 ovarian 81.8% | HS 578T breast 92% | NCI/ADR-RES ovarian 77% | T-47D breast 45.3% | BT-549 breast 87.2% | MDA-MB-435 melanoma 63.5% | SW-620 colon 90.4% | MCF7 breast 75.8% | HCT-116 colon 61.9% | HCC-2998 colon 91.9% | KM12 colon 74.2%

COc1cc2ncnc(Nc3ccc(S(=O)(=O)Nc4cc(C)on4)cc3)c2cc1OCCCN1CCOCC1
inactive: SR leukemia 103% | RPMI-8226 leukemia 106% | OVCAR-8 ovarian 98.2% | OVCAR-5 ovarian 106% | OVCAR-4 ovarian 94.8% | IGROV1 ovarian 108% | OVCAR-3 ovarian 113% | HS 578T breast 103% | NCI/ADR-RES ovarian 106% | T-47D breast 84.4% | BT-549 breast 91.6% | MDA-MB-435 melanoma 106% | SW-620 colon 106% | MCF7 breast 96.1% | HCT-116 colon 102% | HCC-2998 colon 107% | KM12 colon 103%

O=C(O)CCCN1C(=O)CSC1=S
inactive: SR leukemia 103% | RPMI-8226 leukemia 98% | OVCAR-8 ovarian 105% | OVCAR-5 ovarian 106% | OVCAR-4 ovarian 102% | IGROV1 ovarian 103% | OVCAR-3 ovarian 105% | HS 578T breast 98.9% | NCI/ADR-RES ovarian 103% | T-47D breast 97.7% | BT-549 breast 99.8% | MDA-MB-435 melanoma 97.7% | SW-620 colon 114% | MCF7 breast 90.9% | HCT-116 colon 102% | HCC-2998 colon 104% | KM12 colon 101%

O=C(CN1C(=O)NC2NC(=O)NC21)N/N=C/c1cccc([N+](=O)[O-])c1 (stereo not drawn)
inactive: SR leukemia 110% | RPMI-8226 leukemia 110% | OVCAR-8 ovarian 111% | OVCAR-5 ovarian 105% | OVCAR-4 ovarian 105% | IGROV1 ovarian 103% | OVCAR-3 ovarian 108% | HS 578T breast 107% | NCI/ADR-RES ovarian 101% | T-47D breast 107% | BT-549 breast 102% | MDA-MB-435 melanoma 98.1% | SW-620 colon 105% | MCF7 breast 91.8% | HCT-116 colon 116% | HCC-2998 colon 118% | KM12 colon 104%

C=C(C)[C@@H]1CC[C@]2(C(=O)NC(C)=O)CC[C@]3(C)[C@H](CC[C@@H]4[C@@]5(C)CCCNC(C)(C)[C@@H]5CC[C@]43C)[C@@H]12
inactive: OVCAR-8 ovarian 17.5% | OVCAR-5 ovarian 67.9% | OVCAR-4 ovarian 33.9% | IGROV1 ovarian 20.4% | HS 578T breast 52.3% | NCI/ADR-RES ovarian 29.4% | T-47D breast 17.6% | BT-549 breast 63.1%
active: SR leukemia -24.5% | RPMI-8226 leukemia -30.3% | OVCAR-3 ovarian -34.3% | MDA-MB-435 melanoma -88.7% | SW-620 colon -50% | MCF7 breast -17.3% | HCT-116 colon -69.7% | HCC-2998 colon -58.3% | KM12 colon -2.16%
